Screens deposited in PubChem BioAssay by several laboratories.
Hits are enriched below; roughly 3.5% of the tested compounds scored in any of these assays.
BoNT A protease: BoNT A light chain protease inhibition | multiplex microsphere protease substrate cleavage, flow cytometry | inhibition, % at 10 µM | actives 0.17% (n = 360,000); further: plate controls were buffer without enzyme for full effect and enzyme alone for no effect
BoNT F protease: BoNT F light chain protease inhibition; actives 0.22% (n = 360,000); inhibition, % at 10 µM; Multiplex microsphere protease cleavage assay, flow cytometry; in the data active means inhibition above about 35%, passing the limit was not always enough; inconclusive means no clear call, values can overlap the other calls; further: plate controls were buffer without enzyme for full effect and enzyme alone for no effect
Anthrax LF inh2: blocks Bacillus anthracis lethal factor protease. actives 0.12% (n = 360,000). inhibition, % at 10 µM. multiplex microsphere protease cleavage assay, LF. AID 588501; further: plate controls were buffer without enzyme for full effect and enzyme alone for no effect
Target sequence (P15917 whole entry, looked up): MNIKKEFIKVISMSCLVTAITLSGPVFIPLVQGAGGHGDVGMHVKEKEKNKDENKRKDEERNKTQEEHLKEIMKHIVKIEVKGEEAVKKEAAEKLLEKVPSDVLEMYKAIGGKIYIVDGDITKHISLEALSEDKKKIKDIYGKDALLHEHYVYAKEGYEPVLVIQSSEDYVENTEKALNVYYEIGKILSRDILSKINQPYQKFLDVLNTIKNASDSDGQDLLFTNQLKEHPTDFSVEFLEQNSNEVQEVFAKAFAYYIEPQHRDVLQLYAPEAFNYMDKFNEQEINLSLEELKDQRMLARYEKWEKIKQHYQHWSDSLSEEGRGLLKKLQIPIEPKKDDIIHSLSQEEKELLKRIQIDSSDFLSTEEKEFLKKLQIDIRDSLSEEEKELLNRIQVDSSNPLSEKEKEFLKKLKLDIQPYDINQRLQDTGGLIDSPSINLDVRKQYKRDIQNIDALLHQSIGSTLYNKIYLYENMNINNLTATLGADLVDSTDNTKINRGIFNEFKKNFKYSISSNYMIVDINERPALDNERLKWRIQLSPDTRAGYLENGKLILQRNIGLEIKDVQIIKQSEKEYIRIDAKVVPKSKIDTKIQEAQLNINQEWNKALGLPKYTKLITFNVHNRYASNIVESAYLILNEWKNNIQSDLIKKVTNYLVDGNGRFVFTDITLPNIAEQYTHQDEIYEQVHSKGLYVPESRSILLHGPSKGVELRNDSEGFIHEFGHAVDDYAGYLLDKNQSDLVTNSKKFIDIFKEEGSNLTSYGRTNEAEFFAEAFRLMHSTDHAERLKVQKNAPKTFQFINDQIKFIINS
Vc quorum ag: inducers of Vibrio cholerae quorum light production without autoinducers. actives 0.16% (n = 350,000). V. cholerae BH1578 lux reporter, luminescence, 6 h. activation, % at 18.7 µM; in the data active means activation mostly above about 9.7%, no sharp cut-off; inconclusive means no clear call, values can overlap the other calls; inactive means mostly below about 3.7%
Bead autofluor: compound fluorescence in toxin protease inhibitor counterscreen. AID 624483. actives 3.1% (n = 360,000). fluorescence intensity (concentration not given with the values). compound autofluorescence counterscreen, microsphere flow cytometry; stronger effect = higher value; in the data active means fluorescence intensity above about 16000; inconclusive means no clear call, values can overlap the other calls
* hit, by the source's call. Unless noted, no stated cut-off is given here; in the data, active means inhibition above about 30%; inconclusive means no clear call, values can overlap the other calls; inactive means below that.

`COc1ccc(CC(=O)N2CCNC2=O)cc1` gave BoNT A protease 2.0, BoNT F protease 2.0, Anthrax LF inh2 -1.9, Vc quorum ag 13.4 and Bead autofluor 19689*.
CCOC(=O)c1c(-c2ccc(C)o2)csc1NC(=S)NC(=O)c1ccccc1Br was read as BoNT A protease 0.2, BoNT F protease -4.3, Anthrax LF inh2 -7.5, Vc quorum ag 0.1 and Bead autofluor 16268*.
O=C(CN1CCN(c2ccccc2)CC1)Nc1c(C(=O)C2CC2)oc2ccccc12 was read as BoNT A protease inconclusive, BoNT F protease 0.8, Anthrax LF inh2 -3.7, Vc quorum ag inactive and Bead autofluor 20951*.
CCOC(=O)Nc1ccc(S(=O)(=O)Nc2nc(C)cc(C)n2)cc1 was read as BoNT A protease -4.0, BoNT F protease -6.0, Anthrax LF inh2 0.5, Vc quorum ag inactive and Bead autofluor 24252*.
Screening COc1ccc(NC(=O)CSc2nnc(NC(C)=O)s2)c([N+](=O)[O-])c1 returned BoNT A protease -0.6, BoNT F protease 2.0, Anthrax LF inh2 -1.4, Vc quorum ag 0.6 and Bead autofluor 2630.
CCC(=O)Nc1ccc(C(=O)CSc2nnc(-c3ccc(O)cc3)n2CC2CCCO2)cc1 (stereo unspecified) was read as BoNT A protease -1.1, BoNT F protease -0.6, Anthrax LF inh2 -2.4, Vc quorum ag -0.7 and Bead autofluor 23574*.
Screening COc1ccc(NC(=O)CSc2n[nH]c(C(C)C)n2)c([N+](=O)[O-])c1 returned BoNT A protease -0.5, BoNT F protease 1.8, Anthrax LF inh2 -2.4, Vc quorum ag -0.3 and Bead autofluor 3187.
For Cc1ccc2nc(-c3ccccn3)c(N)n2c1 the results were BoNT A protease -1.9, BoNT F protease -31.6, Anthrax LF inh2 -11.6 and Bead autofluor 5253.
Screening c1ccc(Cc2nnc3sc(-c4cccnc4)nn23)cc1 returned BoNT A protease -1.4, BoNT F protease -4.7, Anthrax LF inh2 -5.8, Vc quorum ag inactive and Bead autofluor 16689*.
`S=C(Nc1ccccn1)Nc1ccccc1Cl` gave BoNT A protease 0.0, BoNT F protease -5.7, Anthrax LF inh2 -1.2, Vc quorum ag -0.4 and Bead autofluor 5504.
Screening C=CCc1cc(C)ccc1OCC(O)CN1CCN(c2ccccc2)CC1 (stereo unspecified) returned BoNT A protease -1.2, BoNT F protease -10.6, Anthrax LF inh2 -3.5, Vc quorum ag -3.6 and Bead autofluor 8912.
`CCOc1ccc(-c2cn[nH]c2N)cc1` gave BoNT A protease -0.5, BoNT F protease -4.1, Anthrax LF inh2 0.0, Vc quorum ag inactive and Bead autofluor 23738*.
`Cc1cccc(-c2noc(CCCC(=O)N3CCOCC3)n2)c1` gave BoNT A protease 7.1, BoNT F protease 5.1, Anthrax LF inh2 -6.0, Vc quorum ag -0.9 and Bead autofluor 21401*.
Screening O=C(NCCCn1ccnc1)c1nn2c(C(F)(F)F)cc(-c3ccccc3)nc2c1Cl returned BoNT A protease -1.1, BoNT F protease -2.7, Anthrax LF inh2 -1.7, Vc quorum ag -0.3 and Bead autofluor 2129.
O=C(Cn1nc(C(F)(F)F)c2c1CCCC2)N1CCOCC1 was read as BoNT A protease -0.6, BoNT F protease 0.3, Anthrax LF inh2 -0.2, Vc quorum ag inactive and Bead autofluor 4776.
COc1ccc(C(=O)OCC(=O)Nc2ccc(OC(F)F)cc2)c(OC)c1 was read as BoNT A protease 1.0, BoNT F protease 2.4, Anthrax LF inh2 3.1, Vc quorum ag 3.8 and Bead autofluor 16151*.
`CC1(C)C2([N+](=O)[O-])CN3CC1([N+](=O)[O-])CN(C2)C31CCCC1` gave BoNT A protease inconclusive, BoNT F protease -6.9, Anthrax LF inh2 -1.9, Vc quorum ag -0.7 and Bead autofluor 17714*.
Screening O=C(O)CCN1C(=O)c2ccc(Oc3ccc([N+](=O)[O-])cc3)cc2C1=O returned Vc quorum ag inactive.
`CNc1ccc(Oc2nc([N+](=O)[O-])nn2C)cc1` gave BoNT A protease 0.1, BoNT F protease -9.8, Anthrax LF inh2 -1.1, Vc quorum ag -1.4 and Bead autofluor 3953.
Screening CCOc1ccc(S(=O)(=O)N2CCC(C(=O)NCCN3CCOCC3)CC2)cc1C returned BoNT A protease -3.1, BoNT F protease -0.6, Anthrax LF inh2 11.6, Vc quorum ag -0.1 and Bead autofluor 3718.
Screening COc1cc(C(=O)NCC(c2cccs2)N2CCOCC2)c([N+](=O)[O-])cc1OC (stereo unspecified) returned BoNT A protease -2.5, BoNT F protease -10.7, Anthrax LF inh2 -2.8, Vc quorum ag -1.2 and Bead autofluor 6483.
Screening O=C(CCSc1nnc2scc(-c3ccccc3)n12)NCc1ccc2c(c1)OCO2 returned BoNT A protease -2.1, BoNT F protease -1.7, Anthrax LF inh2 -10.2, Vc quorum ag -2.0 and Bead autofluor 16498*.
